According to the supplement of paper PMC13380429:

Tested on: Vero E6 infected with SARS-CoV-2
Test: inhibition of SARS-CoV-2 cytopathic effect; higher = more antiviral protection, active = above 15
Settings: 48 h

Measured: inhibition of SARS-CoV-2 cytopathic effect

C=CC(=O)Nc1cc2c(Nc3ccc(F)c(Cl)c3)ncnc2cc1OCCCN1CCOCC1 [canertinib]
inactive: 1 nM 2.3% | 8.33 nM -2.25% | 100 nM -6.93% | 833.33 nM -13.4% | 10000 nM -20.1%

CN1[C@@H]2CC[C@H]1C[C@@H](OC1c3ccccc3CCc3ccccc31)C2 [deptropine]
inactive: 1 nM 0.19% | 8.33 nM 0.38% | 100 nM 1.32% | 833.33 nM -0.87% | 10000 nM 12.7%

Cc1noc(-c2ccc(-c3ccc(CC(=O)O)cc3)cc2)c1NC(=O)O[C@H](C)c1ccccc1
inactive: 1 nM 0.92% | 8.33 nM 0.35% | 100 nM -2.41% | 833.33 nM -3.36% | 10000 nM -4.34%

N[C@@H]1c2cccnc2[C@H](OC(=O)N2CCC(n3c(=O)[nH]c4ncccc43)CC2)CC[C@H]1c1cccc(F)c1F [rimegepant]
inactive: 1 nM -0.34% | 8.33 nM 1.65% | 100 nM -0.46% | 833.33 nM -1.15% | 10000 nM 0.55%

CCc1cc(C(N)=S)ccn1 [ethionamide]
inactive: 1 nM -1.54% | 8.33 nM 0.54% | 100 nM -0.38% | 833.33 nM -1.73% | 10000 nM 2.79%

CCOc1ccc(Cc2cc([C@@H]3O[C@H](SC)[C@@H](O)[C@H](O)[C@H]3O)ccc2Cl)cc1 [sotagliflozin]
inactive: 1 nM -0.94% | 8.33 nM -2.52% | 100 nM -1.14% | 833.33 nM -3.56% | 10000 nM -3.65%

CC(=O)OCC(CCn1cnc2cnc(N)nc21)COC(C)=O [famciclovir]
inactive: 1 nM -0.42% | 8.33 nM -2.15% | 100 nM -3.04% | 833.33 nM -0.25% | 10000 nM -2.48%

CN/C(=N\CCSCc1nc[nH]c1C)NC#N [cimetidine]
inactive: 1 nM 0.42% | 8.33 nM -1.81% | 100 nM -0.46% | 833.33 nM 2.3% | 10000 nM -1.84%

CC(C)Cc1ccc([C@@H](C)C(=O)NCCO)cc1 (racemic) [mabuprofen]
inactive: 1 nM -1.95% | 8.33 nM -2.13% | 100 nM -0.66% | 833.33 nM -0.72% | 10000 nM -4.85%

Cc1cc(C)c(CNC(=O)c2cc(-c3ccc(CN4CCOCC4)cc3)cc3c2cnn3C2CCCC2)c(=O)[nH]1
inactive: 1 nM -0.23% | 8.33 nM 1.2% | 100 nM 1.14% | 833.33 nM -1.29% | 10000 nM -1.46%

Nc1ccccc1S(N)(=O)=O [2-aminobenzenesulfonamide]
inactive: 1 nM 0.91% | 8.33 nM 2.45% | 100 nM 3.94% | 833.33 nM 3.53% | 10000 nM -0.71%

Nc1ncc2c(n1)CC(c1ccco1)CC2=O (stereo not given)
inactive: 1 nM 2.9% | 8.33 nM 3.51% | 100 nM 2.68% | 833.33 nM 4.74% | 10000 nM 3.17%

CO[C@H]1/C=C/O[C@@]2(C)Oc3c(C)c(O)c4c(O)c(c5c(nc6cc(C)ccn65)c4c3C2=O)NC(=O)/C(C)=C\C=C\[C@H](C)[C@H](O)[C@@H](C)[C@@H](O)[C@@H](C)[C@H](OC(C)=O)[C@@H]1C [rifaximin]
inactive: 1 nM 0.71% | 8.33 nM -2.16% | 100 nM -0.03% | 833.33 nM -3.72% | 10000 nM -3.3%

CN(CC[C@@H](Oc1ccc(-c2ccccc2)cc1)c1ccc(F)cc1)CC(=O)O
inactive: 1 nM 0.18% | 8.33 nM 1.55% | 100 nM 0.56% | 833.33 nM 0.79% | 10000 nM 0.89%

O=C(COc1ccc(Cl)cc1)N1CCN(Cc2ccc3c(c2)OCO3)CC1 [fipexide]
inactive: 1 nM -0.21% | 8.33 nM 0.95% | 100 nM 1.92% | 833.33 nM 1.62% | 10000 nM 0.49%

O=C(O)c1ccc(Nc2ncc3c(n2)-c2ccc(Cl)cc2C(c2c(F)cccc2F)=NC3)cc1
inactive: 1 nM -1.58% | 8.33 nM -1.02% | 100 nM 0.11% | 833.33 nM -1.57% | 10000 nM -1.05%

CNCCn1c(=O)c2cc(OC)c(OC)cc2c2cnc3cc4c(cc3c21)OCO4
inactive: 1 nM 3.31% | 8.33 nM 1.57% | 100 nM -1.27% | 833.33 nM -9.93% | 10000 nM -15.7%

O=S1(=O)OC(c2ccc(O)cc2)(c2ccc(O)cc2)c2ccccc21 [phenolsulfonphthalein]
inactive: 1 nM -0.46% | 8.33 nM -1.87% | 100 nM -1.84% | 833.33 nM -1.16% | 10000 nM 3.89%
